Results: PubChem BioAssay AID624053 (National Center for Advancing Translational Sciences (NCATS), 2012)
Activity calls are given as the source filed them.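 Rule for the calls: active = neuropeptide S receptor blocker with IC50 at or below 10 µM; inconclusive = IC50 above 10 µM but below 20 µM; inactive = IC50 of 20 µM or more.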

These compounds were tested against Neuropeptide S receptor (Homo sapiens) (UniProt Q6W5P4) (assay: qHTS for Antagonists of the Neuropeptide S Receptor: SAR in ERK). Settings: CHO-NPSR cells, NPS-induced pERK1/2 HTRF.
Text: Neuropeptide S receptor (NPSR), previously known as GPR154, is a recently de-orphanized G protein coupled receptor. Its endogenous ligand is the 20 amino acids peptide Neuropeptide S (NPS). […] NPS and its receptor are found in various tissues. Specifically they are highly expressed in brain areas that have been implicated in modulation of arousal, stress and anxiety. Central administration of NPS in mice produces an unusual profile of activity by inducing wakefulness and arousal, while at the same time suppressing anxiety. Therefore, NPSR may represent a novel drug target for the treatment of sleep and anxiety disorders. To identify NPSR antagonists, we developed a cell-based assay with transfected NPS receptor. NPS can stimulate the production of cAMP as well as release intracellular calcium in Chinese hamster ovary cells stably expressing NPS receptor. This change in intracellular calcium can be detected using a calcium indicator dye on a calcium imaging plate reader system (FDSS). […] Reinscheid et al. have demonstarted that the binding of NPS to NPSR activates the phosphorylation of the MAPK extracellular regulated kinase (ERK). Thus NPSR antagonists of ERK activation should reduce ERK phosphorlyation is a dose dependent manner NIH Chemical Genomics Center [NCGC] NIH Molecular Libraries Probe Production centers Network [MLPCN] MLPCN Grant: DA026210 Assay Submitter (PI): Heilig, Markus Alexander
Intracellular pERK1/2 levels were measured using a time-resolved fluorescence resonance energy transfer (TR-FRET) assay by a HTRF Cellul'erk kit (Cisbio, MA). The CHO cells overexpressing NPSR were seeded at 200 microL/well with 25,000 cells in white, tissue culture treated clear bottom 96-well plates (Greiner Bio-One, NC). Following overnight incubation at 37 masculineC with 5% CO2, the growth medium was replaced with 100 microL /well Opti-MEM medium (ATCC, VA) and incubated at 37 degrees C with 5% CO2 for an additional 4 hours. The compounds prepared in 100% DMSO were added to assay plates at 1 microL/well. The assay plates were incubated for 10 min at 37 degrees C with 5% CO2 and NPS solution (2 nM NPS peptide prepared in the Opti-MEM medium with 0.2 % BSA and 0.005 % Tweeen-20) was then added at 100 microL/well. After a 20 min incubation at 37 degrees C with 5% CO2, the media was aspirated and the place plates were placed on ice for 5 min followed by the addition of 50 microL/well of 1 cell lyses solution. The plates were then incubated at room temperature while gently rocking (for mixing) for 15 min. […] After overnight incubation at room temperature in the dark, the plates were measured using the EnVision plate reader similarly as that of cAMP assay.

Neuropeptide S receptor (Homo sapiens), sequence (Q6W5P4 whole entry, looked up): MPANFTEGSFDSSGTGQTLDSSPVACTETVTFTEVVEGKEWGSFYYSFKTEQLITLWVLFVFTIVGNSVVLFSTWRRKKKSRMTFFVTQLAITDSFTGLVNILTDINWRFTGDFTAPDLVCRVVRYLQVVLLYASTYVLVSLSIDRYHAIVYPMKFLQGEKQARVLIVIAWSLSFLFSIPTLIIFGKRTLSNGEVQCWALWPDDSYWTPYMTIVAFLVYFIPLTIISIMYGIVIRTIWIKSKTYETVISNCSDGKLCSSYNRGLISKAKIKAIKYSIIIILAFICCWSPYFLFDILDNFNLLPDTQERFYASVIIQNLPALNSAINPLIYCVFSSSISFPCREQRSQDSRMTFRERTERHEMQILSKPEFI

IC50, active:
CCC(C)(CCN1CCOCC1)N(Cc1cc2ccccc2n(C)c1=O)C(=O)C1CCCCC1 (centres undefined) 9 nM
O=C1OC(c2ccccc2)(c2ccccc2)N2CCN(C(=O)NCc3ccc(F)cc3)CC12 (centres undefined) 15.8 nM
COc1ccc(C2c3c(ncn(CCN4CCOCC4)c3=N)Oc3ccc4ccccc4c32)cc1OC (centres undefined) 59.7 nM
Cc1c(P(=S)(c2ccccc2)c2ccccc2)[n+]2ccccc2n1C/C=C/c1ccccc1 9.3 nM
